Results on 66 compounds are retold here after PubChem BioAssay AID504329 (Southern Research Specialized Biocontainment Screening …, 2011).

As usually defined, the inhibition is the change of the read-out against control, counted positive when it falls.

The whole screen tested about 340,000 compounds, of which about 1,000 (0.29%) were called active. These entries were drawn from the full list. Measured potencies and affinities stand elsewhere. A number with no mark means an inactive call. Cut-off read from the data, not from the text of the source: inconclusive = inhibition above about 27% without an active follow-up result; inactive = below that.

This assay is described as follows: NS1A inhibition, H1N1 influenza, cell based functional assay (AID 504329). The following applies: percent inhibition, at 12.5 µM, hits give high values.
With `CCOc1ccc(C(C(=O)NC2CCCCC2)N(C(=O)c2ccccn2)c2cccnc2)cc1` (stereo unspecified), the inhibition is -3.97%.

For `CCCCCCCCNc1nc(Cl)nc(NCc2ccco2)n1`, the inhibition was -0.33%.

On to `O=C(O)c1ccccc1NS(=O)(=O)c1cccc2nsnc12`, for which the inhibition was -1.24%.

Take `O=C(NNC(=S)NC1CCCCC1)c1ccccc1O`: the inhibition is 5.32%.

On to `O=C(N/N=C/c1c(O)n(C2CCCCC2)c(=S)[nH]c1=O)c1ccccc1O`, for which the inhibition was -5.43%.

On to `Cn1nccc1C(=O)Nc1sc2c(c1C(N)=O)CCCC2`, for which the inhibition is -3.24%.

`Oc1ccc(CNc2ccccc2F)c2cccnc12`: the inhibition is 12.8%.

Take `Oc1ccc(CNc2ccccc2)c2cccnc12`: the inhibition was 10.6%.

Regarding `O=C(Oc1c(CN2CCOCC2)cc(Cl)c2cccnc12)c1ccc(F)cc1`, the inhibition is 5.6%.

Consider `Oc1ccc(CNc2ccc(F)cc2)c2cccnc12`, for which the inhibition was 28.1%.

Regarding `Oc1c(I)cc(Cl)c2cccnc12`, the inhibition is -16.7%.

Consider `Oc1cc2c(cc1CN1CCc3ccccc3C1)OCO2`, for which the inhibition was 13.1%.

`CN1CCN(Cc2cc(Cl)c3cccnc3c2OC(=O)c2cccs2)CC1`: the inhibition was -0.27%.

For the compound `O=c1oc2ccccc2c(O)c1Cc1cc(Cl)c2cccnc2c1O`, the inhibition was -5.95%.

On to `CC(=O)OCC(=O)c1ccc2ccn(C(C)=O)c2c1`, for which the inhibition was 2.53%.

`c1ccc(CN(Cc2cccs2)C(c2cccs2)c2nnnn2C2CCCC2)cc1` (stereo unspecified): the inhibition was 4.12%.

Regarding `CSc1cc(-c2ccc(Cl)cc2)c(C(=O)N2CCCC2)s1`, the inhibition was -3.23%.

For the compound `O=S(=O)(c1cc(F)ccc1F)N1CCN(C2CCCCC2)CC1`, the inhibition is 0.25%.

For the compound `COc1ccc(N=c2sc3ccccc3n2C)cc1`, the inhibition was 1.52%.

`Cn1c(=Nc2ccccc2)sc2ccccc21`: the inhibition was 9.39%.

For `O=C(COC(=O)/C=C/c1cccc(Cl)c1)NC1CCCC1`, the inhibition is -4.83%.

Turning to `CC(C)(C)c1ccc(-c2n[nH]c(=S)n2CC2CCCO2)cc1` (stereo unspecified), the inhibition was 3.44%.

In the case of `Cc1ccc(C2=NOC(=O)/C2=C\C=C\c2ccccc2)cc1`, the inhibition is -3.38%.

For the compound `O=C/C=C/c1ccccc1`, the inhibition is 2.7%.

For the compound `CC1=C(C)N(C)[C@H](c2ccccc2Br)[C@H](O)C1=O`, the inhibition was -9.31%.

In the case of `O=C(CSc1nnc(-c2cccnc2)n1Cc1ccccc1)N1CCOCC1`, the inhibition is 0.45%.

Turning to `Cc1nc2ncccn2c1-c1csc(Nc2ccc(O)cc2)n1`, the inhibition is 5.22%.

For `Cc1ccc(Nc2nc(-c3c(C)nc4ncccn34)cs2)cc1`, the inhibition was -0.31%.

Consider `S=C(NCc1ccco1)Nc1ccc(Cl)cc1Cl`, for which the inhibition is 0.07%.

On to `N=c1n(CCN2CCOCC2)c2ccccc2n1CC(=O)c1cccc([N+](=O)[O-])c1`, for which the inhibition was 0.36%.

On to `Cc1nc2ccccc2c(=O)n1CCCN1CCOCC1`, for which the inhibition is -0.85%.

With `O=c1[nH]c(-c2ccccn2)nc2sc(-c3ccccc3)cc12`, the inhibition is 1.57%.

Take `CCc1cc2c(=O)[nH]c(-c3ccncc3)nc2s1`: the inhibition is -1.62%.

In the case of `COC(=O)c1cc(NS(=O)(=O)c2ccc(NC(C)=O)cc2)ccc1Cl`, the inhibition is 10.8%.

Regarding `COc1cc(/C=N/NC(=S)NCCN2CCOCC2)cc(OC)c1OC`, the inhibition is -0.84%.

Turning to `Oc1cccc(/C=N/NC(=S)NCCN2CCOCC2)c1O`, the inhibition is -11.6%.

On to `COc1cc(/C=N/NC(=S)NCCN2CCOCC2)ccc1O`, for which the inhibition was -6.09%.

`O=C(NCCCN1CCOCC1)C(=O)N/N=C/c1ccccc1Cl`: the inhibition is -2.62%.

Consider `CCCCNC(=S)N/N=C/c1cccc(OCC)c1O`, for which the inhibition is -0.5%.

For `S=C(NCCN1CCOCC1)N/N=C/c1ccccc1`, the inhibition was 4.1%.

With `COc1cc(OC)c(OC)cc1/C=N/NC(=S)NCCN1CCOCC1`, the inhibition was -3.02%.

Take `O=C(NCCCN1CCOCC1)C(=O)N/N=C/c1cccc2ccccc12`: the inhibition is -23.6%.

For `N#C/C(=C\Nc1ccc(Cl)cc1)S(=O)(=O)c1ccccn1`, the inhibition was -7.92%.

As for `Cc1ccc2nc(SCC(=O)Nc3cccc([N+](=O)[O-])c3)[nH]c2c1`, the inhibition is 4.1%.

Regarding `CCOC(=O)C1=C(C)C(c2ccccc2O)NC(=O)N1` (stereo unspecified), the inhibition was -4.1%.

As to `CCCOc1ccc(-c2nc(OCC)c3ccccc3n2)cc1`, the inhibition was -12.4%.

As for `COc1cc2c(cc1OC)C(c1ccsc1)CC(=O)N2` (stereo unspecified), the inhibition was 2.33%.

Turning to `O=C(O)c1ccccc1Nc1ccnc(Cl)n1`, the inhibition was 4.77%.

Consider `O=C(O)c1ccccc1Nc1ccccc1C(=O)O`, for which the inhibition is 5.1%.

With `CCOC(=O)N1CCC(=C(C#N)C(=O)Nc2cc(OC)ccc2OC)CC1`, the inhibition was 7.42%.

Regarding `COc1ccccc1NC(=O)CSc1n[nH]c(-c2ccco2)n1`, the inhibition was -13%.

Turning to `COc1ccccc1-c1nc(SCC(=O)Nc2ccccc2F)n[nH]1`, the inhibition is -2.78%.

Consider `O=C(CSc1n[nH]c(-c2cccnc2)n1)Nc1cccc(Cl)c1`, for which the inhibition was 0.29%.

With `Cc1nc(SCC(=O)Nc2cccc(Cl)c2)n[nH]1`, the inhibition was -19.4%.

Turning to `COc1ccccc1NC(=O)CSc1n[nH]c(-c2cccnc2)n1`, the inhibition was 2.96%.

With `O=C(CSc1n[nH]c(-c2cccnc2)n1)Nc1ccccc1`, the inhibition was -8.39%.

With `O=C(CSc1n[nH]c(-c2ccncc2)n1)Nc1ccccc1`, the inhibition is -1.24%.

Consider `O=C(CSc1n[nH]c(-c2ccco2)n1)Nc1ccccc1F`, for which the inhibition is 2.4%.

For the compound `CCOC(=O)c1c(C)[nH]c(C)c1S(=O)(=O)N(C)CC(=O)Nc1ccccc1F`, the inhibition was -8.93%.

`COc1ccc(OC2C(=O)N(CCc3ccc(OC)c(OC)c3)C2c2ccc3c(c2)OCO3)cc1` (stereo unspecified): the inhibition is 22.8%.

`Cc1cc(C)cc(OCC(O)Cn2nc(C)cc2C)c1` (stereo unspecified): the inhibition is -5.82%.

In the case of `CC(C)Cc1nc(Cl)c(C#N)c2c1CCCC2`, the inhibition is 0.11%.

Regarding `COCC1CCN(C(=O)C2CCC(=O)N(C3CCCCCC3)C2)CC1` (stereo unspecified), the inhibition is 8.12%.

On to `COC(=O)CN1C(=O)Nc2ccc(Cl)cc2C1c1ccccc1` (stereo unspecified), for which the inhibition was 4.9%.

As for `CC(=O)c1nn(-c2cccc(C)c2)cc1C(=O)c1cccc(Br)c1`, the inhibition is 2.16%.

For `O=C(Nc1ccc(F)cc1)c1ccc(CSc2ccc(Cl)cc2)o1`, the inhibition is -1.55%.
